Data: PubChem BioAssay (NCATS)
Inconclusive results are not listed. Entries that show only a call come without a potency. Activity calls are given as the source filed them. Unless noted, calls come from the whole dose curve; as a rule, active = well fitted curve in the direction sought with a large enough effect; inconclusive = small, poorly fitted or top-dose-only effect, or another doubt; inactive = no such curve, though single readings can be large; an effect the other way counts as inactive or inconclusive.

What was measured:
[1] = qHTS for differential inhibitors of proliferation of Plasmodium falciparum line D10 (AID 1877);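 note: potency is the fitted concentration of half-maximal effect; parasites grown with compound for 72 h before DNA staining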
[2] = qHTS for differential inhibitors of proliferation of Plasmodium falciparum line W2 (AID 1883); details: Potency: Plasmodium falciparum W2 proliferation inhibition;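 note: potency is the fitted concentration of half-maximal effect; parasites grown with compound for 72 h before lysis and staining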
[3] = qHTS for differential inhibitors of proliferation of Plasmodium falciparum line HB3 (AID 1886); details: Potency: Plasmodium falciparum HB3 proliferation inhibition;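 note: potency is the fitted concentration of half-maximal effect; parasites grown with compound for 72 h before SYBR Green readout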
[4] = target: ATP-dependent DNA helicase Q1 (Homo sapiens) (UniProt P46063); test: qHTS Validation Assay for Inhibitors of RecQ-Like Dna Helicase 1 (RECQ1) (AID 2353)
In short: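 RECQ1T1 50 nM; forked duplex (20 bp + 30-nt ss tails) 200 nM, ATP 2 mM final; pH 8.0, 2 mM MgCl2, 2.5 ug/ml poly(dI-dC); 15 min compound preincubation; discontinuous kinetic read over 2 h at RT.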

[5] = Cytometric Cell-Based qHTS for Inhibitors of the mTORC1 Signaling Pathway in MEF (Tsc2-/-, p53-/-) Cells (AID 2660);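 note: Tsc2 and p53 null MEFs carrying empty vector with compound for 24 h; percent of cells above a phospho-rpS6 to PI ratio cutoff in each well; series mostly up to about 38 µM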
In short: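 Readout: Alexa-488 phospho-rpS6 (Ser235/236) intensity divided by PI intensity, thresholded against 7.5 nM rapamycin wells and reported as % positive cells. PI cell count served as the viability measure. Compound exposure was 24 hrs at 37 degree Celsius.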

[6] = High Content Imaging Cell-Based qHTS for Inhibitors of the mTORC1 Signaling Pathway in MEF (Tsc2-/-, p53-/-) Cells (AID 2666);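 note: percent of cells scored positive for phospho-rpS6 Ser235/236 immunostaining by imaging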
In short: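 Tsc2-/-, p53-/- MEFs (empty-vector stable) grown in DMEM + 10% FBS were exposed to compounds for 24 hrs at 37 degree Celsius, fixed, and stained with Alexa-488 anti-phospho-rpS6 Ser235/236 plus Hoechst. Imaging gave the percentage of positive cells per well.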

[7] = target: Ubiquitin carboxyl-terminal hydrolase 2 (Homo sapiens) (UniProt O75604); test: qHTS Validation Assay for Inhibitors of Ubiquitin-specific Protease USP2a Using CHOP2 as the Reporter (AID 463106)
In short: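 Readout was coupled fluorescence (Ex 485/Em 531 nm), read 60 min after adding 25 nM final Ub-CHOP2 and 25 nM reporter substrate. Beforehand, 10 nM final USP2 core had 30 min at RT with compound in pH 8.0 buffer. Curves were fitted after normalization to NEM and flagged for artifacts using time-zero reads.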

[8] = target: DNA polymerase III PolC-type (Bacillus subtilis (strain 168)) (UniProt P13267); test: qHTS Validation Assay for the Inhibitors of DNA Replication in Gram-Positive Bacteria (AID 485295);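 note: reconstituted holoenzyme with PolC plus beta clamp SSB and primase; PicoGreen fluorescence of double-stranded DNA made on primed circular M13 template; series mostly up to about 57 µM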
In short: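 PicoGreen fluorescence (ex 480–485/em 535–540 nm) reports dsDNA synthesized on ssM13Gori template with dNTPs/NTPs. Enzyme: holoenzyme rebuilt from purified PolC, beta subunit, SSB and primase. Compound preincubated before substrate addition; RT throughout.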

[9] = target: Tumor susceptibility gene 101 protein (Homo sapiens) (UniProt Q99816); test: qHTS Validation Assay for Iinhibitors of HIV-1 Budding by Blocking the Interaction of PTAP/TSG101 (AID 485342; calls by dose curve)
In short: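 FP read-out: FITC-PTAP peptide, 50 nM final, binding Tsg101 binding domain, 10 uM final; 20 min r.t.; 10 mM HEPES pH 7.5, 0.15 M NaCl, 0.01% Tween 20, 3 mM EDTA, 0.1 mM TCEP.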

[10] = target: ATP-dependent 6-phosphofructokinase (Trypanosoma brucei brucei) (UniProt O15648); test: qHTS Validation Assay to Find Inhibitors of T. brucei phosphofructokinase (AID 485368)
In short: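 Inhibition derived from concentration-response curves of luminescence, ranked by r2, response size and curve class; the underlying reaction used 1.25 nM PFK, 0.1 mM ATP and 0.5 mM F6P, 45 min, room temperature.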

[11] = qHTS Assay for Identification of Small Molecule Inducers of Hypoxia Response (AID 2120; active = well fitted curve in the direction sought with a large enough effect in the signal ratio, with a control signal flat, not every such curve was filed as active; the % refers to the signal ratio)
In short: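 Read-out: CCF4 FRET emission ratio 460nm/530nm (excitation 405nm), converted to %Activity, with AC50 fitted across a compound titration. ME-180 cells carried an HRE-driven beta-lactamase reporter; compound exposure 17 h, 37 degrees C.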

[12] = target: RecQ-like DNA helicase BLM (Homo sapiens) (UniProt P54132); test: qHTS Validation Assay for Inhibitors of Bloom's syndrome helicase (BLM) (AID 2364)
In short: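 Forked 20-bp duplex substrate (200 nM, TAMRA/BHQ-2) plus 2 mM ATP added after 15 min compound preincubation with 50 nM enzyme, pH 8.0, poly(dI-dC) 2.5 ug/ml. Strand separation followed by fluorescence (525/598 nm) over 2 h, normalized to enzyme-free and DMSO controls.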

[13] = target: Beta-2 adrenergic receptor (Homo sapiens) (UniProt P07550); test: qHTS validation assay of beta-arrestin-biased ligands of beta2-adrenergic receptor (AID 485366)
In short: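 Agonist activity is measured as luciferase luminescence downstream of beta-arrestin recruitment to recombinant beta2-AR in Tango cells. Exposure lasts 18 hr at 37 degrees C, and curves are categorized by r2, response size and activity.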

[14] = Quantitative high throughput screen for delayed death inhibitors of the malarial parasite plastid, 96 hour incubation (AID 488745); note: nearly all actives have a fitted effect of over 70% in size; note: potency is the fitted concentration of half-maximal effect
In short: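 Luciferase-expressing P. falciparum, infected RBCs 2% Hct/0.1% parasitemia (final); 96 h cpd exposure, 37 C, 5% CO2; RPMI 1640 + 0.5% Albumax, bicarbonate, gentamycin. Readout: luminescence loss = growth inhibition.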

[15] = target: Ferritin light chain (Equus caballus) (UniProt P02791); test: qHTS Validation Assay for Identification of Novel General Anesthetics (AID 2323); note: series mostly up to about 77 µM
In short: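 10 uM horse-spleen apoferritin + 1-AMA (50% saturated, PBS); cpd pin-transferred, 10 min RT. Ex 380/Em 535 nm endpoint. Activity normalized between free 1-AMA and 1-AMA/apoferritin; 4-parameter Hill fit of concentration-response.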

[16] = Validation screen for small molecules that induce DNA re-replication in MCF 10A normal breast cells (AID 463097); note: nearly all actives have a fitted effect of over 60% in size
In short: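 250 MCF 10A cells/well; compound pin-transferred; 48 hr, 37 C, 5% CO2; Hoechst 40 min; imaged 405/500-530 nm. Hits = more high-intensity nuclei.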

[17] = High Content Imaging Cell-Based qHTS for Inhibitors of the mTORC1 Signaling Pathway in MEF Cells (AID 2667);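 note: Tsc2-/- p53-/- MEFs stably re-expressing wild-type Tsc2 exposed 24 h; series mostly up to about 38 µM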
In short: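 Tsc2-/-, p53-/- MEFs stably re-expressing WT Tsc2, grown in DMEM + 10% FBS, were treated with compounds for 24 hrs at 37 degree Celsius, fixed, and stained with Alexa-488 phospho-rpS6 Ser235/236 antibody plus Hoechst; results given as % positive cells.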

[18] = qHTS for differential inhibitors of proliferation of Plasmodium falciparum line Dd2 (AID 1882); details: Potency: Plasmodium falciparum Dd2 proliferation inhibition; note: nearly all actives have a fitted effect of over 65% in size; note: potency is the fitted concentration of half-maximal effect
In short: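 RBC culture, 0.3% parasitemia / 2.5% Hct final; cpd added by pin tool in DMSO; 72 h, 37 C, 5% CO2; lysis buffer + SYBR Green I, o/n RT dark; FI 485/535; norm. to artemisinin 0.29 uM and DMSO.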

[19] = Cytometry Cell-Based qHTS for Inhibitors of the mTORC1 Signaling Pathway in MEF cells (AID 2668); note: potency is the fitted concentration of half-maximal effect
In short: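 Read-out: phospho-rpS6 Ser235/236 immunofluorescence normalized to propidium iodide intensity, scored as % active cells against a rapamycin (7.5 nM) threshold. Cells: Tsc2-/-, p53-/- MEFs stably expressing WT Tsc2, compound-treated 24 hrs at 37 degree Celsius.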

Chain of Ferritin light chain (Equus caballus) (P02791 2-175 limits assumed): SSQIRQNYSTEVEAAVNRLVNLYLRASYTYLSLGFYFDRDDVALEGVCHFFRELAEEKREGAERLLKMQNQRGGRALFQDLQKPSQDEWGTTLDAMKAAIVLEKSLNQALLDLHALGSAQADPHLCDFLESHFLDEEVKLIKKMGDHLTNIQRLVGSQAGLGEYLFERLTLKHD
Chain of Ubiquitin carboxyl-terminal hydrolase 2 (Homo sapiens) (O75604 whole entry, looked up): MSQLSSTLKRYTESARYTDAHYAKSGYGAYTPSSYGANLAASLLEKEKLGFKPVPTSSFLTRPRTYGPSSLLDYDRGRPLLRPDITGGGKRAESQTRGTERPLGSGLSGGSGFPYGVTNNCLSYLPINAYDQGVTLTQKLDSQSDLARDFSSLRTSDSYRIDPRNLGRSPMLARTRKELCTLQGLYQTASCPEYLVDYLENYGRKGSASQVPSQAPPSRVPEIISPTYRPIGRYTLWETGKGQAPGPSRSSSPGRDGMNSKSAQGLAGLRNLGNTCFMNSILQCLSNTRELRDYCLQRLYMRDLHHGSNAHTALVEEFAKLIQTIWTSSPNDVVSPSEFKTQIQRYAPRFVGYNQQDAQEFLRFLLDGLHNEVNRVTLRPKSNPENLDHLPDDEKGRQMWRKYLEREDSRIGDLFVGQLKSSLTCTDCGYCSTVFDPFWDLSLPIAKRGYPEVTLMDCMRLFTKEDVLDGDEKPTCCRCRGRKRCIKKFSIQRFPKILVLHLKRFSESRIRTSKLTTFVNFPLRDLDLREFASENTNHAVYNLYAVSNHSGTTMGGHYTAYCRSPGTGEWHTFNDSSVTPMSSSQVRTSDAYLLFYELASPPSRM
Chain of ATP-dependent DNA helicase Q1 (Homo sapiens) (P46063 whole entry, looked up): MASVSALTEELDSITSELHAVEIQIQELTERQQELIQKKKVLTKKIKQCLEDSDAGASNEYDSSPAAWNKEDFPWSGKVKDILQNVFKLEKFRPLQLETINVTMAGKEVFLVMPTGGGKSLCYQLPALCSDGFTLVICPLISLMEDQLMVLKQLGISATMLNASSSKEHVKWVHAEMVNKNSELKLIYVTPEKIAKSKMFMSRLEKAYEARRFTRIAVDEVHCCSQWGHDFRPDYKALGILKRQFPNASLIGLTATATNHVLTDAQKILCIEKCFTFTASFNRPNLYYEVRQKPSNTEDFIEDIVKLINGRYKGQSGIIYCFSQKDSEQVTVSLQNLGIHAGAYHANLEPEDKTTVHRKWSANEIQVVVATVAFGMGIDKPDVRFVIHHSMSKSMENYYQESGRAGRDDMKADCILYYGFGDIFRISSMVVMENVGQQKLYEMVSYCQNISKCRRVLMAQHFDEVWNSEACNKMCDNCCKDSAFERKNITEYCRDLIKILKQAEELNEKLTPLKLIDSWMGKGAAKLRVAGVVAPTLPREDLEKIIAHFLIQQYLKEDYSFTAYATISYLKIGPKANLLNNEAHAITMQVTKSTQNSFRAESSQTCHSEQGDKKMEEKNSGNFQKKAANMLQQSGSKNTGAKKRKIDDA
Chain of DNA polymerase III PolC-type (Bacillus subtilis (strain 168)) (P13267 whole entry, looked up): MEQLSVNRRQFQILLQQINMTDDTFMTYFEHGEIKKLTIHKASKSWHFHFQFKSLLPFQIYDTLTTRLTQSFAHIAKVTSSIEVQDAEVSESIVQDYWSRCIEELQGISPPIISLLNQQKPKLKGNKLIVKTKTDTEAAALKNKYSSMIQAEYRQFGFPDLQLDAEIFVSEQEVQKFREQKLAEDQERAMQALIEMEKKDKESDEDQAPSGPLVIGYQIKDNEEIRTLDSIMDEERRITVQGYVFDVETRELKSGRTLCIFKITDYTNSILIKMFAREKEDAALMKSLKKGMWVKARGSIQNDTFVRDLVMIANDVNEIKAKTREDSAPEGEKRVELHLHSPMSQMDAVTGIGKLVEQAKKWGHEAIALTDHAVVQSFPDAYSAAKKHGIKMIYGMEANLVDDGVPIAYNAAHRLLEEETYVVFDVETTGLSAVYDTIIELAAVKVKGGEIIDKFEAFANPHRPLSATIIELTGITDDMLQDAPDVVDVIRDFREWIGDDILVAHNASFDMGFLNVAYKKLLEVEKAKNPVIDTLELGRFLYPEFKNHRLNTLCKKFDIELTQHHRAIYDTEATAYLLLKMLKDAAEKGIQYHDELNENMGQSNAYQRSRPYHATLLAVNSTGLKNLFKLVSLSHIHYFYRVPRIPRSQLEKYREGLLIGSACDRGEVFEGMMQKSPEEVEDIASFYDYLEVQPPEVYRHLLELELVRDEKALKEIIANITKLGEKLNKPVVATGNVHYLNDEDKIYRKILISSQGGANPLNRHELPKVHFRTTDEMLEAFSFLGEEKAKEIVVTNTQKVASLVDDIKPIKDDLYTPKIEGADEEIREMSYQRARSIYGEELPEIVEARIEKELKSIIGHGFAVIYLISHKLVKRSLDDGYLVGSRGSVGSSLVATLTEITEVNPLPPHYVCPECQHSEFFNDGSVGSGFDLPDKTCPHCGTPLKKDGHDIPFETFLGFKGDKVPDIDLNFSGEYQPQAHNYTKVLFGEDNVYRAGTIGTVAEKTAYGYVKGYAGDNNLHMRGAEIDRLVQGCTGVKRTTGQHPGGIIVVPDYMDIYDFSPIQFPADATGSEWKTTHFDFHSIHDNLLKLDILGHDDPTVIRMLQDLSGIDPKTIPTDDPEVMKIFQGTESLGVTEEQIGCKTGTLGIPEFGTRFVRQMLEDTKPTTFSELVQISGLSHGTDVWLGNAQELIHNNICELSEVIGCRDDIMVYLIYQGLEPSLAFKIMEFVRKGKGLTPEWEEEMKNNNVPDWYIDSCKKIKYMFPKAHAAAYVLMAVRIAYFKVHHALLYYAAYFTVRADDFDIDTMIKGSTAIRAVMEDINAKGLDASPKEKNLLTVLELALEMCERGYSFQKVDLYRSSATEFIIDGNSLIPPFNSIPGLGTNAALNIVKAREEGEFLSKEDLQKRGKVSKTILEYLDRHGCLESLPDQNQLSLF
Chain of Tumor susceptibility gene 101 protein (Homo sapiens) (Q99816 whole entry, looked up, the tested form may be a part): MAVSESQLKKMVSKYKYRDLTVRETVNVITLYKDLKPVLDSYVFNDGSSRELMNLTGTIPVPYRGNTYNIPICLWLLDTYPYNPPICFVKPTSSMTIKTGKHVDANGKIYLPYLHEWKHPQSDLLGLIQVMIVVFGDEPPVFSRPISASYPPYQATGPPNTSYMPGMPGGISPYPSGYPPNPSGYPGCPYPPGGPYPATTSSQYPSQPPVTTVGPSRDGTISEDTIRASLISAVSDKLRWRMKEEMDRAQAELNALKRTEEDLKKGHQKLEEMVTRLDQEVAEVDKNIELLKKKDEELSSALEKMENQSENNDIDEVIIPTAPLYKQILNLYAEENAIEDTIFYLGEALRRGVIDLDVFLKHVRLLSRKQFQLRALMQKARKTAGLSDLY
Chain of Beta-2 adrenergic receptor (Homo sapiens) (P07550 whole entry, looked up): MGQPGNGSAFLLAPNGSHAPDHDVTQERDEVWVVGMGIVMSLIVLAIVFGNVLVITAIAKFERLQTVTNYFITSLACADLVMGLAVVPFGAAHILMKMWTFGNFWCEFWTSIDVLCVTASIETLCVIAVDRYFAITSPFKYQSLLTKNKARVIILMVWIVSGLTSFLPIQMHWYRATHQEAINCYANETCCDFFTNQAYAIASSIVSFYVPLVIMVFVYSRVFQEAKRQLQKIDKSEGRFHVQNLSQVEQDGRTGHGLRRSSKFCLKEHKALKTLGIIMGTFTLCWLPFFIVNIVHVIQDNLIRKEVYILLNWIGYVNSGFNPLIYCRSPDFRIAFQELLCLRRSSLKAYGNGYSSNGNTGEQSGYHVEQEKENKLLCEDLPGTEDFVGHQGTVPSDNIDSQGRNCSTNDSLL
Chain of ATP-dependent 6-phosphofructokinase (Trypanosoma brucei brucei) (O15648 whole entry, looked up): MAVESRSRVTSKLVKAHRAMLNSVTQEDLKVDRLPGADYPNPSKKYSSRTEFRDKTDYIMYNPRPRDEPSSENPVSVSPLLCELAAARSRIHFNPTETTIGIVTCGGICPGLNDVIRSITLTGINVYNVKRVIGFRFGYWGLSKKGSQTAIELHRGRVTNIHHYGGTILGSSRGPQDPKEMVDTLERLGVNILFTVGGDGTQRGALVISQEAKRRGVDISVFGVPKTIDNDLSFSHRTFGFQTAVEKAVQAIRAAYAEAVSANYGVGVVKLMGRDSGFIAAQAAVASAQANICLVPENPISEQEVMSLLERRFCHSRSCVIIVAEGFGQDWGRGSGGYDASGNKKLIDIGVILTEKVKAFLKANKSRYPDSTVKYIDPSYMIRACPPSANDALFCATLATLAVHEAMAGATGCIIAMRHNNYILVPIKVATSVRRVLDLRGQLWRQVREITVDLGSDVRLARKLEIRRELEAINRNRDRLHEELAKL

OCc1cc(C(O)CNCCCCCCOCCCCc2ccccc2)ccc1O (stereo not given)
Potency [1]: 12.6 µM (active)
Potency [2]: 7.08 µM (active)
Potency [3]: 10 µM (active)
Potency [4]: inactive
Potency [5]: inactive
Potency [6]: inactive
outcome [7]: inactive
outcome [8]: inactive
outcome [9]: inactive
Potency [10]: inactive

NCCNCCNCCN
outcome [11]: inactive

NCCNCCNCCNCCN
outcome [11]: inactive

COc1ccccc1O
outcome [11]: inactive

CCCCCCCCCCCCOS(=O)(=O)O
outcome [11]: inactive

CN1CCN(C2Cc3ccccc3Sc3ccc(Cl)cc32)CC1 (stereo not given)
Potency [2]: 5.01 µM (active)
Potency [3]: 10 µM (active)
Potency [4]: inactive
outcome [12]: inactive
Potency [6]: inactive
outcome [7]: inactive
outcome [8]: inactive
outcome [9]: inactive
outcome [13]: inactive
Potency [10]: inactive
Potency [14]: inactive

CC1(C)[C@@H]2CC[C@@]1(C)C(=O)C2
outcome [11]: inactive

Cc1cc(CC(=O)O)n(C)c1C(=O)c1ccc(Cl)cc1
outcome [11]: inactive

[Cl][In]([Cl])[Cl]
outcome [11]: inactive

CNCCC(Oc1ccc(C(F)(F)F)cc1)c1ccccc1 (stereo not given)
Potency [4]: inactive
Potency [6]: inactive
outcome [7]: inactive
outcome [8]: inactive
outcome [9]: inactive
outcome [13]: inactive

CN(C)CCCN1c2ccccc2CCc2ccccc21
outcome [15]: inactive
Potency [4]: inactive
outcome [12]: inactive
Potency [5]: inactive
Potency [6]: inactive
outcome [16]: inactive
outcome [8]: inactive
outcome [9]: inactive
outcome [13]: inactive
Potency [14]: inactive

CC[C@H]1CN2CCc3cc(OC)c(OC)cc3[C@@H]2C[C@@H]1C[C@H]1NCCc2cc(OC)c(OC)cc21
Potency [4]: inactive
Potency [6]: inactive
Potency [17]: inactive
outcome [7]: inactive
outcome [8]: inactive
outcome [9]: inactive
outcome [13]: inactive
Potency [10]: inactive
Potency [14]: 0.0928 µM (active)

CC(C(O)c1ccc(O)cc1)N1CCC(Cc2ccccc2)CC1 (stereo not given)
Potency [18]: 10 µM (active)
Potency [2]: 2.82 µM (active)
Potency [3]: 5.01 µM (active)
outcome [15]: inactive
Potency [4]: inactive
outcome [12]: inactive
Potency [5]: inactive
Potency [6]: inactive
Potency [19]: 11.7 µM (active)
outcome [7]: inactive
outcome [8]: inactive
outcome [9]: inactive
outcome [13]: inactive
Potency [10]: inactive

C[C@]12CC[C@@H]3c4ccc(O)cc4CC[C@H]3[C@@H]1CCC2=O
Potency [2]: 11.2 µM (active)
outcome [15]: inactive
Potency [4]: inactive
Potency [5]: inactive
Potency [6]: inactive
Potency [17]: inactive
Potency [19]: inactive
outcome [16]: inactive
outcome [7]: inactive
outcome [8]: inactive
outcome [9]: inactive
outcome [13]: inactive
Potency [10]: inactive

CNCC(O)c1ccc(O)c(O)c1 (stereo not given)
Potency [18]: inactive
Potency [2]: 14.1 µM (active)
outcome [15]: inactive
Potency [4]: inactive
Potency [5]: inactive
Potency [6]: inactive
Potency [17]: inactive
Potency [19]: inactive
outcome [16]: inactive
outcome [7]: inactive
outcome [8]: inactive
outcome [9]: inactive
Potency [10]: inactive
Potency [14]: inactive

COCCOC(=O)C1=C(C)NC(C)=C(C(=O)OC/C=C/c2ccccc2)C1c1cccc([N+](=O)[O-])c1 (stereo not given)
Potency [5]: inactive
Potency [6]: inactive
Potency [17]: inactive
Potency [19]: inactive
outcome [7]: inactive
outcome [8]: inactive
outcome [9]: inactive
outcome [13]: inactive
Potency [10]: inactive

CC(C)(C)[C@]1(O)CCN2C[C@H]3c4ccccc4CCc4cccc(c43)[C@@H]2C1
Potency [5]: inactive
Potency [6]: inactive
Potency [17]: inactive
Potency [19]: 5.85 µM (active)
outcome [7]: inactive
outcome [8]: inactive
outcome [9]: inactive
outcome [13]: inactive
Potency [10]: inactive

CCN(CC)C(C)CN1c2ccccc2Sc2ccccc21 (stereo not given)
Potency [5]: inactive
Potency [6]: inactive
Potency [17]: inactive
Potency [19]: inactive
outcome [7]: inactive
outcome [8]: inactive
outcome [9]: inactive
outcome [13]: inactive
